# Assay outcomes (PubChem)
# Shown are actives, neighbours in structure and some others; about 15% of the full set was active somewhere.
# 12-LOX inh = ALOX12 (human) lipoxygenase inhibition; AID 1671190; P18054; Potency, µM (highest dose often 108 µM), inactives show at the highest dose activity change, negative = inhibition, hits mostly inhibitors; 580,000 compounds, 1.1% hits; purified 12hLO, xylenol orange hydroperoxide absorbance
# Target sequence (P18054 whole entry, looked up): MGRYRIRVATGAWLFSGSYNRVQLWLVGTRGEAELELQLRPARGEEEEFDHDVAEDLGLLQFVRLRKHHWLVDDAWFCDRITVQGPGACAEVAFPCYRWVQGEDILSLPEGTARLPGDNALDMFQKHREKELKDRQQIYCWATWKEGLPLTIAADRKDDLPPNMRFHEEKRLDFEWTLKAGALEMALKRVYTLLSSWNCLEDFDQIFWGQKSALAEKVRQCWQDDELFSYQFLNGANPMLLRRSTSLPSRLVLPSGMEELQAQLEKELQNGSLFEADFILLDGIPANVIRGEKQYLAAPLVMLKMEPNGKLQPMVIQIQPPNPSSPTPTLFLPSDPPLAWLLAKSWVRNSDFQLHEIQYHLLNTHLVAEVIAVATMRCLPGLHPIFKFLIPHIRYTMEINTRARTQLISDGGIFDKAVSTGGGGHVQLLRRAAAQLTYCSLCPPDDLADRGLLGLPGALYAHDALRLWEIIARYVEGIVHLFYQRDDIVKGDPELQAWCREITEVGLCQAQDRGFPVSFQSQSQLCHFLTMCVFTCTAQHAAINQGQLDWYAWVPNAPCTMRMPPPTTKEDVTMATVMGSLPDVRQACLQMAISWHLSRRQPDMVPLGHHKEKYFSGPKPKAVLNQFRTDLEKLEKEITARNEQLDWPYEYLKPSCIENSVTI
#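 Hydroperoxide product was detected by ferrous iron/xylenol orange as the 573 to 405 nm absorbance ratio. Arachidonic acid at 40 uM (final) was turned over for 30 min at room temperature by 150 nM human 12hLO, pH 7.0 Hepes buffer, after 15 min compound preincubation.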
# TDP1 cell CPT = growth inhibition of DT40 Tdp1-/-;hTDP1 cells with camptothecin (screen for TDP1 inhibitors). chicken DT40 Tdp1-/-;hTDP1 cells + 20 nM CPT, ATP luminescence, 48 h. Potency, µM (series often up to 46.2 µM), for the others: top-dose activity change, negative = growth inhibition, most hits filed as inhibitors. 420,000 compounds, 12% hits. AID 686979; note: nearly all actives have a fitted effect of over 55% in size
#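 Chicken DT40 Tdp1-/- cells complemented with human TDP1, 400 cells/well, exposed to compounds plus 20 nM camptothecin for at least 48 h at 37 C; viability read as ATP content by CellTiter-Glo luminescence.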
# Gal4-VP16 FLuc = Gal4-VP16 reporter inhibition counter-screen; Drosophila S2 Gal4-VP16 UAS-luciferase, luminescence, 20 h; 310,000 compounds, 3.5% hits; Potency, µM (highest dose often 53.6 µM), for the others: top-dose activity, negative = inhibition, most hits filed as inhibitors;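 note: Gal4-VP16 expression switched on by copper sulfate through the metallothionein promoter; nearly all actives have a fitted effect of over 50% in size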
# ELG1 repair inh = ELG1-dependent DNA repair inhibition; HEK293T ELG1-luciferase reporter, luminescence, 16 h; DNA damage induced by 5-fluorouridine; Potency, µM (titrated, usually from 46.1 µM), for the others: at the top dose activity change, negative = inhibition, hits mostly inhibitors; 330,000 compounds, 2.3% hits; AID 504467; note: nearly all actives have a fitted effect of over 55% in size
#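 HEK293T cells expressing luciferase-tagged ELG1 (2,000/well) received 5-Fluorouridine plus compound or DMSO for 16 hr at 37 °C. Luciferase was read by ONE-Glo luminescence after 30 min at room temperature.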
# DT40 TDP1 no CPT = qHTS for Inhibitors of human tyrosyl-DNA phosphodiesterase 1 (TDP1): qHTS in cells in absence of CPT; DT40 Tdp1-/- hTDP1 cells, no CPT, ATP luminescence, 48 h; Potency, µM (highest dose often 46.2 µM), for inactives: top-dose activity change, negative = growth inhibition, usual class: inhibitors; 420,000 compounds, 15% hits; AID 686978, 2013; note: nearly all actives have a fitted effect of over 55% in size
#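 A cellular qHTS used chicken DT40 cells lacking endogenous Tdp1 but carrying stably transfected human TDP1. Compounds were applied without camptothecin, and cell growth kinetics were judged by ATP-dependent luminescence after ≥48 hr.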
# RORgamma inh = blocks mouse ROR gamma transcriptional activity. Drosophila S2 Gal4-RORgamma UAS-luciferase reporter, 20 h. 310,000 compounds, 5.4% hits. Potency, µM (doses to about 53.6 µM), inactives show at the highest dose activity change, negative = inhibition, hits mostly inhibitors; note: nearly all actives have a fitted effect of over 60% in size
#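 Stably transfected Drosophila Schneider cells are the test system, with ROR gamma fused to Gal4 and luciferase under UAS control; luminescence is read after 20 hr of 700 uM copper sulfate induction at ambient temperature.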
# Numbers without * were called inactive; ? = inconclusive; . = no result shown; [ ] = remark or other dose. Calls come from the whole dose curve; as a rule, active = well fitted curve in the direction sought with a large enough effect; inconclusive = small, poorly fitted or top-dose-only effect, or another doubt; inactive = no such curve, though single readings can be large; an effect the other way counts as inactive or inconclusive. % is set by controls: 0 for no effect and ±100 for the full control effect; potency is the fitted concentration of half-maximal effect.
SMILES,12-LOX inh,TDP1 cell CPT,Gal4-VP16 FLuc,ELG1 repair inh,DT40 TDP1 no CPT,RORgamma inh
Cc1ccccc1-c1ccc2ncnc(N3CCN(C)CC3)c2c1,-7%,?,?,.,16µM*,?
CCSC(=S)c1c(C)[nH]n(-c2ccccc2)c1=O,-22%,15µM*,1.1µM*,?,13µM*,0.35µM*
COC(=O)c1cccc(NS(=O)(=O)c2c(C)nn(C)c2C)c1,-5%,.,.,.,.,.
COc1ccc(Cl)cc1NC(=O)Cn1c2c(c(=O)n1-c1ccccc1)Cc1cccc(OC)c1O2,-9%,.,.,.,.,.
COc1ccc(Cn2c(C)nc3ccc([N+](=O)[O-])cc3c2=O)cc1,?,?,-11%,?,21µM*,?
Cc1cc(-c2cc(N)n(-c3ccccc3)n2)c(C)n1C1CCCC1,4%,29µM*,25%,?,?,20%
CC1=C[C@@H](CNCc2ccccc2O)[C@H](C(C)C)C[C@H]1Cc1nc2c(C)cccc2[nH]1,63µM*,.,.,.,.,.
Cc1cc(=O)oc2cc(OCC(=O)N3CCN(c4ccccc4)CC3)ccc12,182%,-12%,.,1%,0%,.
Clc1ccccc1Nc1nc(-c2ccncc2)nc2ccccc12,?,29µM*,-2%,?,16µM*,0%
COc1ccc(C2CC(c3ccccc3Cl)Nc3ncnn32)cc1OC (centres undefined),0%,-28%,-4%,8%,?,12%
COCC(=O)NC1CCC12CCN(Cc1ccccn1)CC2 (centres undefined),109%,.,.,.,.,.
COc1ccc(-c2noc([C@@H]3Cc4nc[nH]c4CN3C(=O)NC3CCCCC3)n2)cc1,3.5µM*,.,.,.,.,.
Cc1cc(Cl)ccc1NC(=O)c1cccc(NC(=O)N2CCSc3ncccc32)c1,-37%,?,.,.,16µM*,.
COc1cccc(-c2[nH]nc3c2C(c2ccc(OC)c(OC)c2OC)C(C#N)=C(N)O3)c1 (centres undefined),-15%,.,.,.,.,.
CN(C)c1cc(O)c(C(=S)Nc2ccccc2)c(N(C)C)c1,-14%,16µM*,17%,14%,?,?
Cc1ccc2c(C(=O)CN3CCCCC3CCO)c(C)[nH]c2c1 (centres undefined),-2%,?,-8%,0%,?,-1%
O=C(NC(=S)NC1CCCCC1)c1ccc(F)cc1,?,-17%,4.5µM*,?,-11%,3.2µM*
O=c1[nH]c2cc3c(cc2cc1CN(CCc1ccccc1)Cc1nnnn1CC1CCCO1)OCO3 (centres undefined),-7%,?,16%,0%,23µM*,-20%
Cc1ccc(C(=O)N(Cc2ccco2)Cc2ccco2)cc1,?,-11%,.,.,?,.
CC1CCCN(C(=O)c2ccc3c(=O)n(Cc4ccc5c(c4)OCO5)c(=S)[nH]c3c2)C1 (centres undefined),-6%,16µM*,?,?,23µM*,7.9µM*
COCCn1c(=O)[nH]c2cc(C(=O)NCCN3CCN(c4ccc(OC)cc4)CC3)ccc2c1=O,8%,-27%,3%,9.2µM*,?,0%
CCN(CC)C(=O)c1cccc(-c2ccc(OCCn3ccnc3)cc2)c1,56%,.,.,.,.,.
Cc1cccc(C)c1Nc1c(-c2ccccc2F)nc2ccccn12,-3%,.,.,.,.,.
CCOC(=O)C1(Cc2ccccc2F)CCCN(C(=O)CCN2CCCCC2=O)C1 (centres undefined),10%,.,.,.,.,.
CC(C)C[C@@H](COc1ccccc1)N1CCN(CCc2ccccc2)CCC1=O,11%,11µM*,10%,18%,21µM*,20%
SMILES,12-LOX inh,TDP1 cell CPT,Gal4-VP16 FLuc,ELG1 repair inh,DT40 TDP1 no CPT,RORgamma inh
CN1C(=O)COc2ccc(NC(=O)C(=O)NC3CCCCC3)cc21,62%,.,.,.,.,.
Cc1ccc2nc(-c3ccc(F)cc3)c(Cc3cccc(Cl)c3)n2c1,-6%,21µM*,.,.,26µM*,.
C=CCNC(=S)/N=c1/ccccn1CCC,0%,?,?,-3%,23µM*,5µM*
Cc1ccc(CN2C(=O)C(O)(CC(=O)c3ccc(C)cc3)c3ccccc32)cc1 (centres undefined),?,5.8µM*,.,.,2.6µM*,.
O=C(Cc1cc(=O)[nH][nH]1)N/N=C/C=C/c1ccccc1,0%,?,3%,?,29µM*,-19%
O=C(NCCCc1nc2ccccc2n1Cc1ccc(Cl)cc1)C1CCCCC1,-13%,16µM*,.,.,21µM*,.
CC(=O)NCCNc1ncnc2ccc(-c3c(C)noc3C)cc12,?,?,?,.,-29%,11µM*
CCc1ccccc1NS(=O)(=O)c1ccc(-c2cnc(C3CC3)o2)cc1,6%,.,.,.,.,.
COc1cccc(-c2nnc(-c3ccc(C(F)(F)F)cc3)o2)c1OC,0%,?,19%,?,21µM*,?
O=C(Nc1ccc(NC(=S)NC(=O)c2ccccc2Cl)cc1)c1cccc(Cl)c1,0%,18µM*,.,.,16µM*,.
COc1ccc(OC(C)C(=O)Nc2ccc(Br)cc2C)cc1 (centres undefined),0%,.,.,.,.,.
Cc1cccc(NS(=O)(=O)c2ccc(C)c(C(=O)NCC(c3cccs3)N(C)C)c2)c1 (centres undefined),-15%,18µM*,.,7%,?,.
S=C1SCN(Cc2cccs2)CN1Cc1cccs1,1%,?,.,.,23µM*,.
CCC(C(=O)NCCC(C)C)n1ccc2cc(S(=O)(=O)N3CCCCC3)ccc21 (centres undefined),.,13µM*,?,-19%,8.2µM*,?
CS(=O)(=O)N(CC(=O)N1CCN(c2cccc(Cl)c2)CC1)c1cccc(F)c1,-12%,?,.,-6%,16µM*,?
O=C(NCc1coc(-c2cccs2)n1)c1cc(Cl)ccc1Cl,2%,.,.,.,.,.
